# From PubChem BioAssay (EPA / NIEHS)
# Inconclusive results are not listed. The source made the active and inactive calls. How the source made its calls, unless noted: active means hit-call score of the fitted dose curve at least 0.9, where 1 is the maximum; inactive means score below 0.9.
# Legend:
# [1] = ATG_NFI_CIS: Attagene CIS-FACTORIAL HepG2 Assay for human Nuclear Factor I (NFI) (AID 2282989); settings: HepG2 cis-regulatory reporter, NFI response element transcription; actives raise or lower the signal
# Outline: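 Transfected HepG2 liver cells, exposed 24 h, supplied total RNA for oligo(dT) reverse transcription and reporter-specific PCR. Labelled, HpaI-cut fragments were sized by capillary electrophoresis; DMSO set the baseline for bidirectional fitting.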
# [2] = biological target: Myc proto-oncogene protein (Homo sapiens) (UniProt P01106); assay: ATG_Myc_CIS: Attagene CIS-FACTORIAL HepG2 Assay for human Myelocytomatosis (Myc) Proto-Oncogene Transcription Factor (AID 2282990); settings: HepG2, Attagene cis-reporter transcription factor activity; actives raise or lower the signal
# Outline: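 Fluorescence intensity of reporter-specific cDNA fragments, separated by capillary electrophoresis, gives the signal. Transfected HepG2 cells carrying cis-promoter reporter constructs are incubated with compound for 24 h; DMSO serves as baseline.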
# [3] = ATG_NF_kB_CIS: Attagene CIS-FACTORIAL HepG2 Assay for human Nuclear Factor Kappa B (NF-kB) (AID 2282991); settings: HepG2 Attagene cis-factorial NF-kB reporter mRNA; actives raise or lower the signal
# Outline: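 Fluorescence of labelled RT-PCR products separated by capillary electrophoresis gives reporter mRNA levels from transfected HepG2 cells exposed 24 h; values are fitted in both directions relative to DMSO.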
# [4] = ATG_NRF2_ARE_CIS: Attagene CIS-FACTORIAL HepG2 Assay for human Nuclear Factor Erythroid 2 Related Factor 2 (NFR2) response to Antioxidant Response Elements (ARE) (AID 2282992); settings: HepG2 Attagene ARE/NRF2 reporter, transcription factor activity; actives raise or lower the signal
# Outline: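 HepG2 cells transiently transfected with multiplexed cis-element reporter constructs, 24 h after chemical dosing; reporter mRNA quantified by RT-PCR, fluorescent primer extension, HpaI digestion and capillary electrophoresis. Bidirectional fit relative to DMSO.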
# [5] = ATG_Oct_MLP_CIS: Attagene CIS-FACTORIAL HepG2 Assay for human Octamer-Binding Transcription Factor (Oct) (AID 2282993); settings: HepG2 Attagene cis-factorial Oct reporter, mRNA; actives raise or lower the signal
# Outline: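 Using HepG2 cells bearing transfected cis-reporter constructs, mRNA induction was read after 24 h by fluorescent RT-PCR and capillary electrophoresis, with DMSO defining baseline for gain- or loss-of-signal fits.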
# [6] = biological target: Cellular tumor antigen p53 (Homo sapiens) (UniProt P04637); assay: ATG_p53_CIS: Attagene CIS-FACTORIAL HepG2 Assay for human p53 Transcription Factor (AID 2282994); settings: HepG2 p53 cis-element reporter, Attagene mRNA; actives raise or lower the signal
# Outline: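 HepG2 cells transiently transfected with cis-regulated multiple reporter transcription units, dosed 24 h. Reporter mRNA measured by RT-PCR, 6-FAM primer extension, HpaI digestion and capillary electrophoresis; bidirectional fit relative to DMSO.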
# [7] = BSK_3C_TissueFactor: BioMAP Diversity Plus: 3C Assay for Tissue Factor Biomarker Activity (AID 2282997); settings: BioMAP 3C HUVEC, tissue factor biomarker readout; actives raise or lower the signal
# Outline: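 Human vascular primary cells (umbilical vein endothelium) received test chemical; Tissue Factor was determined by ELISA at 24 h, and both gain and loss of signal versus DMSO were fitted.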
# [8] = BSK_3C_uPAR: BioMAP Diversity Plus: 3C Assay for Urokinase-type plasminogen activator receptor (uPAR) Biomarker Activity (AID 2282998); settings: BioMAP 3C HUVEC, uPAR biomarker ELISA; actives raise or lower the signal
# Outline: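 In this endothelial cell-based assay, human umbilical vein primary cells were treated with chemicals and harvested at 24 h. uPAR was quantified using ELISA, with gains or losses fitted relative to DMSO controls.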
# [9] = BSK_3C_VCAM1: BioMAP Diversity Plus: 3C Assay for Vascular cell adhesion molecule 1 (VCAM1) Biomarker Activity (AID 2282999); settings: BioMAP 3C HUVEC, VCAM1 ELISA, cytokine-stimulated; actives raise or lower the signal
# Outline: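 Human umbilical vein endothelial cells (3C system), biomarker read by ELISA 24 h after dosing; bidirectional fit against DMSO baseline. Cytotoxicity tracked by SRB total-protein staining in parallel cultures at biomarker time.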
# [10] = BSK_4H_Eotaxin3: BioMAP Diversity Plus: 4H Assay for Eotaxin 3 Biomarker Activity (AID 2283000); settings: primary human endothelial cells (HUVEC); actives raise or lower the signal;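 on outcome: CCL26 protein level quantified by ELISA in parallel with SRB cytotoxicity check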
# Outline: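 Readout is Eotaxin-3 (CCL26) level by ELISA in primary human umbilical vein endothelial cells harvested 24 h after chemical exposure; activity fitted in both directions against DMSO control.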
# [11] = read-out: Intercellular Adhesion Molecule 1 (ICAM1), ICAM1 (gene 3383); assay: BSK_3C_ICAM1: BioMAP Diversity Plus: 3C Assay for Intercellular Adhesion Molecule 1 (ICAM1) Biomarker Activity (AID 2283003); settings: primary human endothelial cells (HUVEC); actives raise or lower the signal
# Outline: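 Human vascular endothelial primary cells, 3C conditions, 24 h treatment. ICAM-1 by ELISA.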
# [12] = biological target: human Retinoic Acid Receptor beta (RARb), RARB (gene 5915) (UniProt P10826); assay: ATG_RARb_TRANS: Attagene TRANS-FACTORIAL HepG2 Assay for human Retinoic Acid Receptor beta (AID 2283004; active means hit-call score of the fitted dose curve at least 0.9, where 1 is the maximum)
# Outline: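 Readout is reporter mRNA induction: RNA reverse-transcribed, PCR-amplified, FAM-labelled, HpaI-cut and resolved by capillary electrophoresis. Transiently transfected HepG2 cells carrying exogenous NR–Gal4 chimeras were dosed for 24 h; activity fitted upward relative to DMSO.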
# [13] = BSK_3C_Proliferation: Cell Proliferation Assessment in the BioMAP Diversity Plus: 3C Assay (AID 2283006); settings: primary human endothelial cells (HUVEC);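 on AC50: potency may reflect either rise or fall in cell number versus DMSO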
# Outline: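 Proliferation of human vascular endothelial primary cells after 48 h dosing, quantified as SRB-stained protein at 560 nm relative to DMSO.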
# [14] = biological target: Nuclear receptor subfamily 1 group I member 2 (Homo sapiens) (UniProt O75469); assay: ATG_PXR_TRANS: Attagene TRANS-FACTORIAL HepG2 Assay for human Pregnane X Receptor (PXR) (AID 2283008; active means hit-call score of the fitted dose curve at least 0.9, where 1 is the maximum)
# Outline: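 HepG2 cells transiently transfected with GAL4-UAS reporter units and PXR-Gal4 chimera, exposed 24 h. Reporter mRNA quantified by RT-PCR, fluorescent labelling, HpaI digestion and capillary electrophoresis; gain of signal vs DMSO.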
# [15] = biological target: human RAR-related Orphan Receptor beta (RORb), RORB (gene 6096) (UniProt Q92753); assay: ATG_RORb_TRANS: Attagene TRANS-FACTORIAL HepG2 Assay for human RAR-related Orphan Receptor beta (RORb) (AID 2283010; active means hit-call score of the fitted dose curve at least 0.9, where 1 is the maximum)
# Outline: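 In this TRANS-format test, human HepG2 cells express chimeric NR-Gal4 fusion proteins driving GAL4-UAS reporters. After 24 h dosing, reporter transcripts are measured by fluorescent RT-PCR/capillary electrophoresis, with DMSO as negative control.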
# [16] = biological target: human Peroxisome Proliferator-activated Receptor delta (PPARd), PPARD (gene 5467) (UniProt Q03181); assay: ATG_PPARd_TRANS: Attagene TRANS-FACTORIAL HepG2 Assay for human Peroxisome Proliferator-activated Receptor delta (PPARd) (AID 2283002; active means hit-call score of the fitted dose curve at least 0.9, where 1 is the maximum)
# Outline: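 Fluorescence from capillary electrophoresis of labelled RT-PCR reporter fragments gives the signal; DMSO sets baseline. Cells: HepG2 transiently carrying GAL4-UAS reporter units plus chimeric nuclear receptor-Gal4 proteins, exposed to chemicals for 24 h.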
# [17] = biological target: Peroxisome proliferator-activated receptor gamma (Homo sapiens) (UniProt P37231); assay: ATG_PPARg_TRANS: Attagene TRANS-FACTORIAL HepG2 Assay for human Peroxisome Proliferator-activated Receptor-gamma (PPARg) (AID 2283007; active means hit-call score of the fitted dose curve at least 0.9, where 1 is the maximum)
# Outline: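 Twenty-four hours after chemical dosing of transiently transfected HepG2 cells, isolated RNA was converted to cDNA, reporter sequences amplified and 6-FAM-labelled, then HpaI-digested and analysed by capillary electrophoresis. Signal increase against DMSO was fitted.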
# [18] = biological target: Retinoic acid receptor alpha (Homo sapiens) (UniProt P10276); assay: ATG_RARa_TRANS: Attagene TRANS-FACTORIAL HepG2 Assay for human Retinoic Acid Receptor alpha (RARa) (AID 2283005; active means hit-call score of the fitted dose curve at least 0.9, where 1 is the maximum)
# Outline: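 HepG2 transiently transfected with multiplex GAL4-UAS reporter units including a human RARa–GAL4 chimera; 24 h compound exposure. Reporter mRNA quantified by RT-PCR, 6-FAM labeling and capillary electrophoresis; gain of signal versus DMSO.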
# [19] = biological target: human Retinoic Acid Receptor gamma (RARg), RARG (gene 5916) (UniProt P13631); assay: ATG_RARg_TRANS: Attagene TRANS-FACTORIAL HepG2 Assay for human Retinoic Acid Receptor gamma (RARg) (AID 2283009; active means hit-call score of the fitted dose curve at least 0.9, where 1 is the maximum)
# Outline: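 HepG2, RARg-GAL4 TRANS system, 24 h exposure; reporter mRNA by RT-PCR + CE fluorescence; increase over DMSO.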
# Sequence of Nuclear receptor subfamily 1 group I member 2 (Homo sapiens) (O75469 whole entry, looked up, the tested form may be a part): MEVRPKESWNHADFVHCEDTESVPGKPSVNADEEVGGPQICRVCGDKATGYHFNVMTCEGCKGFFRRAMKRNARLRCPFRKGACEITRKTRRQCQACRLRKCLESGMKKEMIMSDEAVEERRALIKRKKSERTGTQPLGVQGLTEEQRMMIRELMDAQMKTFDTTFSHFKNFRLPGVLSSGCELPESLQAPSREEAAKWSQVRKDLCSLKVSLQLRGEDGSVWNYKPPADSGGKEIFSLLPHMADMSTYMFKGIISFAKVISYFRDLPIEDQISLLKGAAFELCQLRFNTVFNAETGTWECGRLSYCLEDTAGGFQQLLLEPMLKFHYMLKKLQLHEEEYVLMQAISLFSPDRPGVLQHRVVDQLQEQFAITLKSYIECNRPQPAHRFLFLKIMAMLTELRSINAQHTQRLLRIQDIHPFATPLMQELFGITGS
# Sequence of human RAR-related Orphan Receptor beta (RORb), RORB (gene 6096) (Q92753 whole entry, looked up, the tested form may be a part): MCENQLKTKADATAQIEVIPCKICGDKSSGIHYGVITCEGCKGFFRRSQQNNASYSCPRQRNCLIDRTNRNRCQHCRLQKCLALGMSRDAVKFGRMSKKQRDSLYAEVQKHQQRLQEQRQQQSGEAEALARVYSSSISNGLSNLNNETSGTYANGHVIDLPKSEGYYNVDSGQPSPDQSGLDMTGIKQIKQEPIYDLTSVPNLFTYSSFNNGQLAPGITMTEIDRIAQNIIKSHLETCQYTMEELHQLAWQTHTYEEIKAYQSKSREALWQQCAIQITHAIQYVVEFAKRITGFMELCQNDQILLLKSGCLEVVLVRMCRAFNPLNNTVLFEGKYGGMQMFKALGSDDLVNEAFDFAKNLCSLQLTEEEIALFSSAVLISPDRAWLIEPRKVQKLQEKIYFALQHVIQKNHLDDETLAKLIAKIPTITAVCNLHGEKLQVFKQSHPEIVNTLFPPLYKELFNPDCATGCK
# Sequence of human Peroxisome Proliferator-activated Receptor delta (PPARd), PPARD (gene 5467) (Q03181 whole entry, looked up, the tested form may be a part): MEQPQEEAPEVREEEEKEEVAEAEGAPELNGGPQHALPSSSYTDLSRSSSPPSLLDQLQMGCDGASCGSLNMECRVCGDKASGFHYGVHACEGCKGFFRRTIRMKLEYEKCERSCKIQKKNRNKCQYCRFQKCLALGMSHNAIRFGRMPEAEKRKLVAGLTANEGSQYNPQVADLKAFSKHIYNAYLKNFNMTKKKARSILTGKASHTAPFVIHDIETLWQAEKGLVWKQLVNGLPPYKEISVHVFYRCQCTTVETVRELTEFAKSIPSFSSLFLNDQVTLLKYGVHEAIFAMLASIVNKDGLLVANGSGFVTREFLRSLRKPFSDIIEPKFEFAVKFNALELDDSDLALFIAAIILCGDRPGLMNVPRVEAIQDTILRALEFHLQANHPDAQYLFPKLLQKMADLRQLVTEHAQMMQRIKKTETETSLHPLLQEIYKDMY
# Sequence of Cellular tumor antigen p53 (Homo sapiens) (P04637 whole entry, looked up): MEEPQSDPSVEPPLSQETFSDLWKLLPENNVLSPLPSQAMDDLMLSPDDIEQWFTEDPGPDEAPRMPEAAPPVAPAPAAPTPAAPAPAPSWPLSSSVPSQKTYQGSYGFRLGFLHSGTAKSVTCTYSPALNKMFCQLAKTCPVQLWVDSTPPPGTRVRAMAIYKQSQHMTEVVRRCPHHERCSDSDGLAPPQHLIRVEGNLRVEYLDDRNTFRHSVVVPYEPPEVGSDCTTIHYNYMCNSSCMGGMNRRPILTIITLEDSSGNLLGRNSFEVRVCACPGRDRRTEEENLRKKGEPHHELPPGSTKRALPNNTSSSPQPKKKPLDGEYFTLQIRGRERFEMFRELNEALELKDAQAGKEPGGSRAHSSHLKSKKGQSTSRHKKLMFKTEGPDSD
# Sequence of human Retinoic Acid Receptor beta (RARb), RARB (gene 5915) (P10826 whole entry, looked up, the tested form may be a part): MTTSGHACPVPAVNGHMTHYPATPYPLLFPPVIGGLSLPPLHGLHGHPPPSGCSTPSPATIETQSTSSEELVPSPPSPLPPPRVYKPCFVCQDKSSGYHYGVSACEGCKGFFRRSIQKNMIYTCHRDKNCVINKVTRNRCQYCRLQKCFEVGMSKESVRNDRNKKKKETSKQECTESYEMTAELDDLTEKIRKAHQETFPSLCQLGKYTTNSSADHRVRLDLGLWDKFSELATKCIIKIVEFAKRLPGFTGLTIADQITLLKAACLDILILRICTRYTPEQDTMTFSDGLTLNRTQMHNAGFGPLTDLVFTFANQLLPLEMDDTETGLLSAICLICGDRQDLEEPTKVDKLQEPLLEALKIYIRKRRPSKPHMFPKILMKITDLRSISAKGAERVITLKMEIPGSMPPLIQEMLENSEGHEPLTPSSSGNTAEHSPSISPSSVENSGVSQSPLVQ
# Sequence of Myc proto-oncogene protein (Homo sapiens) (P01106 whole entry, looked up, the tested form may be a part): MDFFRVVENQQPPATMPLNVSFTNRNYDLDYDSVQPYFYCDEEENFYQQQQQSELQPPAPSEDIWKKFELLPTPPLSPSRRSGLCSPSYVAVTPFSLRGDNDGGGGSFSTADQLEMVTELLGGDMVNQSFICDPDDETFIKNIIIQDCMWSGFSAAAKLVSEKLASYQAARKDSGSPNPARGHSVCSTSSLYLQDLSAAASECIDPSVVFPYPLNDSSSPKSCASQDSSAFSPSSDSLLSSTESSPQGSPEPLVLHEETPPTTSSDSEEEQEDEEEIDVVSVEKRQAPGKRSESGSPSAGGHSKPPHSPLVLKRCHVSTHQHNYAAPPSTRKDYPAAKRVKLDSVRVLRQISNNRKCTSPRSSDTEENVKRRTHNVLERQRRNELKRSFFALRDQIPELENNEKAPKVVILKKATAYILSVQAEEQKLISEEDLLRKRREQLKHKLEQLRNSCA
# Sequence of Retinoic acid receptor alpha (Homo sapiens) (P10276 whole entry, looked up, the tested form may be a part): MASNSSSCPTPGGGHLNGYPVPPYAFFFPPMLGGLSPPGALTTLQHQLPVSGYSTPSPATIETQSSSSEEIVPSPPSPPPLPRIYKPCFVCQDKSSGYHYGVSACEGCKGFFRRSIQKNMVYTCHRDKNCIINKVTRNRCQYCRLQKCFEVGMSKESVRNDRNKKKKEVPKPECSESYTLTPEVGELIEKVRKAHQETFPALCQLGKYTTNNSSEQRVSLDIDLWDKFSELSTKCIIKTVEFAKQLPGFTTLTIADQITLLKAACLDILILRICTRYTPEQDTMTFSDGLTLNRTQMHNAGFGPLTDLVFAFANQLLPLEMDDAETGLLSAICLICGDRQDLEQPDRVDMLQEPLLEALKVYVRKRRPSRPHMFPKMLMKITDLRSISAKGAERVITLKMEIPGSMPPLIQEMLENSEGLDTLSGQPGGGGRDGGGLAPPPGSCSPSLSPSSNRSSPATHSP
# Sequence of human Retinoic Acid Receptor gamma (RARg), RARG (gene 5916) (P13631 whole entry, looked up, the tested form may be a part): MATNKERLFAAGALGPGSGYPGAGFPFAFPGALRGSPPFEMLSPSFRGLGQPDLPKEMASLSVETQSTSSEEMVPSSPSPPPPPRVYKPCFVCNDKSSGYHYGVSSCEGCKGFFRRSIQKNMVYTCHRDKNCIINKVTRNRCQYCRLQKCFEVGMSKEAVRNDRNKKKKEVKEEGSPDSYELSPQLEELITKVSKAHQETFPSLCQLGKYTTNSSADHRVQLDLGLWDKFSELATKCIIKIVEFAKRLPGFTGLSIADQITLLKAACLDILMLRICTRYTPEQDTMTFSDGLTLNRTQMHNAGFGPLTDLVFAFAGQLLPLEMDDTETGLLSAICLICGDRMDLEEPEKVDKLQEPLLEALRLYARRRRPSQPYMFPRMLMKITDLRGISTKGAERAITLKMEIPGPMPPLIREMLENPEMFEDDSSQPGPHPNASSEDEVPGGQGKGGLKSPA
# Sequence of Peroxisome proliferator-activated receptor gamma (Homo sapiens) (P37231 whole entry, looked up): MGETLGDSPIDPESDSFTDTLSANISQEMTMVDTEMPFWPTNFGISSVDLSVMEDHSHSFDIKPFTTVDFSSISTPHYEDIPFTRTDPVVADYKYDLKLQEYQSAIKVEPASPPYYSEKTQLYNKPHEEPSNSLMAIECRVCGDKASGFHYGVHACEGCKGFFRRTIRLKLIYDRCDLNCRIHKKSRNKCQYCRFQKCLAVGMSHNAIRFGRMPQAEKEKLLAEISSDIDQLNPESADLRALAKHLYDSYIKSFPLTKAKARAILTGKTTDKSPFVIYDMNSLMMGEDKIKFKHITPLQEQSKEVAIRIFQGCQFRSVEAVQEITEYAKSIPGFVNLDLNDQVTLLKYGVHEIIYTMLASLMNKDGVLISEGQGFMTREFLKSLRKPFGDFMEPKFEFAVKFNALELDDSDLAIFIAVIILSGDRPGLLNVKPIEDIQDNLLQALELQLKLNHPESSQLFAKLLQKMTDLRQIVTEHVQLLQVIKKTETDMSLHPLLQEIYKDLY
smiles,measurement,setting,value
CCCCC(CC)COC(=O)c1ccc(C(=O)OCC(CC)CCCC)c(C(=O)OCC(CC)CCCC)c1 (stereo not drawn),outcome,[1],inactive
same,outcome,[2],inactive
same,outcome,[3],inactive
same,outcome,[4],inactive
same,outcome,[5],inactive
same,outcome,[6],inactive
same,outcome,[7],inactive
same,outcome,[8],inactive
same,outcome,[9],inactive
same,outcome,[10],inactive
same,outcome,[11],inactive
same,outcome,[12],inactive
same,outcome,[13],inactive
same,outcome,[14],inactive
same,outcome,[15],inactive
CCN(CC)CCO,outcome,[1],inactive
same,outcome,[2],inactive
same,outcome,[3],inactive
same,outcome,[4],inactive
same,outcome,[5],inactive
same,outcome,[6],inactive
same,outcome,[7],inactive
same,outcome,[8],inactive
same,outcome,[9],inactive
same,outcome,[10],inactive
same,outcome,[16],inactive
same,outcome,[11],inactive
same,outcome,[13],inactive
Cn1cc(-c2ccccc2)c(=O)c(-c2cccc(C(F)(F)F)c2)c1,outcome,[1],inactive
same,outcome,[2],inactive
same,AC50,[3],100 µM (active)
same,AC50,[4],44.2 µM (active)
same,outcome,[5],inactive
same,outcome,[6],inactive
same,outcome,[7],inactive
same,outcome,[8],inactive
same,outcome,[9],inactive
same,outcome,[10],inactive
same,outcome,[16],inactive
same,outcome,[11],inactive
same,outcome,[13],inactive
same,outcome,[17],inactive
same,AC50,[14],4.04 µM (active)
[As]#[In],outcome,[1],inactive
same,outcome,[2],inactive
same,outcome,[3],inactive
same,outcome,[4],inactive
same,outcome,[5],inactive
same,outcome,[6],inactive
same,outcome,[7],inactive
same,outcome,[8],inactive
same,outcome,[9],inactive
same,outcome,[10],inactive
same,outcome,[11],inactive
same,outcome,[12],inactive
same,outcome,[18],inactive
same,outcome,[13],inactive
same,outcome,[19],inactive
same,outcome,[15],inactive
CCC[CH2][Sn]([Cl])([CH2]CCC)[CH2]CCC,outcome,[1],inactive
same,outcome,[2],inactive
same,AC50,[3],0.601 µM (active)
same,AC50,[4],0.281 µM (active)
same,outcome,[5],inactive
same,AC50,[6],0.771 µM (active)
same,AC50,[7],0.148 µM (active)
same,AC50,[8],0.148 µM (active)
same,AC50,[9],0.148 µM (active)
same,AC50,[10],0.148 µM (active)
same,outcome,[16],inactive
same,AC50,[11],0.148 µM (active)
same,AC50,[13],0.148 µM (active)
same,AC50,[14],0.927 µM (active)
CC(O)CCO (stereo not drawn),outcome,[1],inactive
same,outcome,[2],inactive
same,outcome,[3],inactive
same,outcome,[4],inactive
same,outcome,[5],inactive
same,outcome,[6],inactive
same,outcome,[7],inactive
same,outcome,[8],inactive
same,outcome,[9],inactive
same,outcome,[10],inactive
same,outcome,[16],inactive
same,outcome,[11],inactive
same,outcome,[12],inactive
same,outcome,[18],inactive
same,outcome,[13],inactive
same,AC50,[14],24.1 µM (active)
same,outcome,[19],inactive
CC(C)N(Cc1ccccc1)C(=O)C(C)(C)C,outcome,[1],inactive
same,outcome,[2],inactive
same,outcome,[3],inactive
same,outcome,[4],inactive
same,outcome,[5],inactive
same,outcome,[6],inactive
same,outcome,[7],inactive
same,outcome,[8],inactive
same,outcome,[9],inactive
same,outcome,[10],inactive
same,outcome,[11],inactive
same,outcome,[12],inactive
same,outcome,[13],inactive
same,AC50,[14],0.556 µM (active)
COC(=O)c1ccccc1N,outcome,[1],inactive
same,outcome,[2],inactive
same,outcome,[3],inactive
same,outcome,[4],inactive
same,outcome,[5],inactive
same,outcome,[6],inactive
same,outcome,[7],inactive
same,outcome,[8],inactive
same,outcome,[9],inactive
same,outcome,[10],inactive
same,outcome,[16],inactive
same,outcome,[11],inactive
same,outcome,[13],inactive
same,outcome,[15],inactive
